ALOX12 inh: inhibitors of human 12S-lipoxygenase ALOX12. P18054. purified 12hLO, xylenol orange hydroperoxide absorbance. Potency, µM (top dose mostly 108 µM), inactives show top-dose activity change, negative = inhibition, actives largely listed as inhibitors. 580,000 compounds, 1.1% hits. AID 1671190; active means well fitted inhibition curve with a large enough effect; inconclusive means small, poorly fitted or top-dose-only effect, or another doubt; inactive means no such curve, though single readings can be large or run the other way; further: potency means the concentration at half of the fitted maximal effect; on the % scale 0 is the no-effect control and ±100 the full control effect
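Hydroperoxide product was detected by ferrous iron/xylenol orange as the 573 to 405 nm absorbance ratio. Arachidonic acid at 40 uM (final) was turned over for 30 min at room temperature by 150 nM human 12hLO, pH 7.0 Hepes buffer, after 15 min compound preincubation.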
ClpP mod: qHTS Assay for Activators of ClpP; 340,000 compounds, 1.9% hits; Potency, µM (highest dose often 57.5 µM), without a hit: at the top dose activity change, negative = active; AID 651965, 2013; purified B. subtilis ClpP, FRET peptide cleavage, 20 min; ATP-dependent Clp protease proteolytic subunit (Bacillus subtilis (strain 168)), P80244; active means well fitted falling curve with a large enough effect; inconclusive means small, poorly fitted or top-dose-only effect; inactive means no such curve, though single readings can be large or run the other way; further: potency means the concentration at half of the fitted maximal effect; the source files actives as falling curves though it sought activators and does not explain the sign; nearly all actives have a fitted effect of over 65% in size
Target sequence (P80244 whole entry, looked up): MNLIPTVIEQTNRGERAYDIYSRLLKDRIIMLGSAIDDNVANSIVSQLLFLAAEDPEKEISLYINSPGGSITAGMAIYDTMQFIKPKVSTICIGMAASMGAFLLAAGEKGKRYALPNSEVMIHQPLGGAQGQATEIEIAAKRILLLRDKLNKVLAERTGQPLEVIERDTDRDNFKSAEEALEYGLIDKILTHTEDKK
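ClpP 10 microg/mL final, pH 8 Tris/KCl buffer with BSA, glycerol, Tween-20; compound pinned in; FRET-FV substrate; RT 20 min; Ex320/Em430; ΔFRET vs ADEP 5.8 microM, DMSO, no enzyme.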
LDHA inh: blocks human lactate dehydrogenase A. purified LDHA, NADH/diaphorase-resazurin fluorescence; stronger effect = lower value. activity change, % (values are at about 110 or 230 µM). P00338. 480,000 compounds, 0.15% hits; in the data active means activity change below about -30%; inconclusive means mostly about -25% to -30%;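 further: plate controls were DMSO wells for no effect and wells without enzyme for full effect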
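Human LDH5 (2 nM) was incubated with 0.06 mM NADH and 0.2 mM pyruvate for 5 min at room temperature in Tris pH 7.4. Remaining NADH was coupled through diaphorase/resazurin, and resorufin fluorescence was read at 0 and 20 min.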
KCNH2 3.1 block: KCNH2 3.1 (human) potassium channel inhibition. U2OS KCNH2 3.1, thallium flux FluxOr; stronger effect = lower value. AID 720553. 340,000 compounds, 0.95% hits. activity change, % (tested at about 1.8 µM);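 active means maximum activity change below -70%; inconclusive means maximum activity change from -70% to -50%; inactive means maximum activity change above -50%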;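 further: thallium influx rate constant from kinetic fluorescence after stimulation buffer; on the % scale 0 is the no-effect control and ±100 the full control effect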
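We transduce U2OS cells with the mutant 3.1 virus, culture them overnight, load FluxOr with Red40 quencher for 45 min, then add stimulation buffer and read kinetically for 2 min to derive a normalized rate constant.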
KCNH2 WT inh: inhibitors of human wildtype KCNH2 potassium channel. Q12809. U2OS, BacMam KCNH2, thallium flux FluxOr; stronger effect = lower value. activity change, % at 1.84 µM. 340,000 compounds, 0.37% hits. AID 720551;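 active means maximum activity change below -70%; inconclusive means maximum activity change between -70% and -50%; inactive means maximum activity change above -50%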; further: on the % scale 0 is the no-effect control and ±100 the full control effect
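U2OS cells were transduced with wild-type KCNH2 virus (2.03 x 10^8 / mL) for 4 h at room temperature, then cultured overnight at 37 C. Thallium flux was read with FluxOr dye. Rate constants were normalized to DMSO controls.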
Chronic BCR inh: blocks chronic active B-cell receptor signaling; Potency, µM (titrated, usually from 46.1 µM), for the others: at the top dose activity change, negative = inhibition, most hits filed as inhibitors; ABC-DLBCL IkBa-CBG/CBR reporter, luminescence ratio, 4 h; 340,000 compounds, 0.05% hits; active means well fitted inhibition curve with a large enough effect in the signal ratio, with a control signal flat, not every such curve was filed as active; inconclusive means small, poorly fitted or top-dose-only effect, or effect the other way, or a change in a side signal; the % refers to the signal ratio;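 further: potency means the concentration at half of the fitted maximal effect; plate controls were basal doxycycline-induced cells for no effect and cells given 10 µM MG132 for full effect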
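Compounds up to 46 uM were incubated four hours with TMD8 cells whose green CBG68 luciferase is fused to IkappaBalpha; red CBR luminescence normalised the signal, and concentration-effect curves were fitted to fusion, red and ratio data.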
Numbers without * were called inactive; i = inactive; u = inconclusive; x = not tested or not shown; ! = not confirmed by another sample; [ ] = another dose, or the depositor's remark. In the library only some 3% were active in any assay of this set; here they are far more common.

SMILES | ALOX12 inh | ClpP mod | LDHA inh | KCNH2 3.1 block | KCNH2 WT inh | Chronic BCR inh
O=C(Nc1ccccn1)c1ccc(Br)c(S(=O)(=O)N2CCCCC2)c1 | 10% | 13µM* | -6 | 7 | 4 | 0%
COc1ccccc1-c1c(C#N)c(N)nc2c1CCc1ccccc1-2 | u | 1.8µM* | 13 | 7 | -6 | u
CCCOc1ccc(-c2nc(C#N)c(NCCCN(CC)CC)o2)cc1 | u | x | -16 | x | x | x
COc1ccccc1N(C(C)=O)C1=C(Cl)C(=O)c2ccccc2C1=O | 14µM* | 7% | 64 | -15 | 7 | x
CC1CCc2c(sc(NC(=O)CCCn3cnc([N+](=O)[O-])n3)c2C(N)=O)C1 (centres undefined) | -8% | x | 3 | 3 | -3 | -4%
CCS(=O)(=O)N1CCc2ccc(NC(=O)Nc3ccc(C)c(C)c3)cc21 | -11% | x | 2 | x | x | x
O=P(CCNCc1ccco1)(c1ccccc1)c1ccccc1 | 0% | 4µM* | 2 | -22 | -6 | -1%
COc1ccc([C@H]2N[C@]3(CCCN(Cc4cccn4C)C3=O)[C@H]3C(=O)N(C)C(=O)[C@@H]23)cc1 | 11µM* | 1% | 2 | 5 | -8 | x
CN(C)S(=O)(=O)c1cccc(Nc2nc(CN3CCOCC3)nc3sc4c(c23)CCCC4)c1 | 0% | x | 15 | x | x | x
Cc1cc(N)ccc1[N+](=O)[O-] | 12% | x | 10 | x | x | x
Fc1cccc(Cc2noc(CN3CCCN(C4Cc5ccccc5C4)CC3)n2)c1 | -6% | x | 6 | -91* | -136* | u
CCOC(=O)c1cc(CC)sc1NC(=O)c1ccc2c(c1)OCCO2 | -23% | 25µM* | 1 | -2 | 0 | u
Cc1ccc(Cn2c(CCCOc3ccc(Cl)cc3Cl)n[nH]c2=S)cc1 | 16µM* | x | 9 | x | x | x
COc1ccc(C2Nc3ccccc3C(=O)N2Cc2ccco2)cc1COc1ccccc1 (centres undefined) | x | x | 4 | x | x | x
COc1ccc(-c2noc(-c3nnn4c3COC(c3ccc(C)cc3C)C4)n2)cc1F (centres undefined) | 55% | x | x | x | x | x
CCOC(=O)C1(C)/C(=N/Nc2cccc(Cl)c2)C(=O)C(=O)N1c1ccccc1 (centres undefined) | 22µM* | 2% | 8 | -11 | 4 | -8%
Cc1ccc(OCc2cc(C(=O)NC(Cc3ccccc3)c3ccccc3)no2)cn1 (centres undefined) | 22% | x | x | x | x | x
Cc1cccc(OCC(=O)Nc2ccc3oc(=O)ccc3c2)c1 | 13% | x | -10 | 2 | -5 | -1%
COC(=O)COc1ccc2c(-c3ccc(OC)cc3)cc(=O)oc2c1 | 32% | u | -5 | -79* | u | u
CC(C)Oc1ccc(C(=O)NC(=S)Nc2ccc(CN3CCOCC3)cc2)cc1 | u | x | -3 | -15 | -1 | 3%
CSc1cccc(NC(=S)N(Cc2ccc(C)cc2)Cc2cccnc2)c1 | -16% | x | 2 | -89* | 9 | u
CN(C)C(=S)c1ccc(N(C)C)cc1 | u | 1% | -2 | 2 | 7 | 0%
COc1ccc(NC(=O)Cc2cccc3ccccc23)c2cccnc12 | u | x | 13 | x | x | x
CCCc1noc(-c2ccn3c(CNC(=O)c4ccc(F)c(Cl)c4)nnc3c2)n1 | 50µM* | x | x | x | x | x
COc1ccc(S(=O)(=O)N2CCN(CC(=O)Nc3c(C)n[nH]c3C)CC2)cc1OC | 0.56µM* | -1% | -36* | 11 | 5 | 3%
SMILES | ALOX12 inh | ClpP mod | LDHA inh | KCNH2 3.1 block | KCNH2 WT inh | Chronic BCR inh
COc1cc(/C=C/c2cc[n+](C)cc2)ccc1OCC(=O)Nc1ccc(Cl)c(Cl)c1 | 50µM* | x | 6 | -3 | -4 | 5%
CCC(=O)Nc1cccc(NC(=S)NC(=O)c2cccc(C)c2)c1 | 35µM* | 1% | -14 | 5 | 1 | u
Cn1c(=O)c2c(nc(SCC(=O)Nc3ccccc3)n2CCCc2ccccc2)n(C)c1=O | u | x | -11 | x | x | x
CCn1c2c(c(=O)[nH]c1=O)C(c1cccc(F)c1)C1=C(COC1=O)N2 (centres undefined) | -17% | x | 4 | x | x | x
O=C(Cn1nnc(-c2ccccc2F)n1)N1CCCCC1 | -6% | 0% | -1 | -134* | -7 | 0%
COc1ccc(C(C)NC(=O)Cn2c(C)cc3nc4n(c(=O)c32)CCCC4)cc1 (centres undefined) | 50µM* | x | x | x | x | x
Cc1ccc2oc(-c3ccc(Br)cc3)nc2c1 | -9% | x | 0 | x | x | x
CCOC(=O)c1ccc(CC(=O)c2ccc(O)c(O)c2O)o1 | u | x | 40 | -10 | 0 | 22%
COc1ccc(/C=N/NC(=O)c2cccc([N+](=O)[O-])c2)cc1OC | -12% | -2% | -2 | 17 | 5 | -1%
COCCCN1C(=O)C(=O)/C(=C(/O)c2ccc(OC)cc2)C1c1ccc(O)c(OC)c1 (centres undefined) | 6.3µM* | 1% | -1 | 5 | 7 | -2%
CC(C)n1cc(CN2CCC(Oc3ccc(C(=O)N4CCCCC4)cc3)CC2)cn1 | -12% | 22µM* | -7 | 4 | 23 | 1%
Cc1cc(C(=O)COc2ccccc2C(N)=O)c(C)n1C | 2% | 28µM* | -6 | -3 | 7 | 6%
O=C(Cc1c(O)c2ccccc2oc1=O)c1ccc(C(F)(F)F)cc1 | 0% | -1% | -5 | -4 | -4 | -4%
O=c1cc[nH]c2c(C(F)(F)F)cccc12 | 11% | 28µM* | 3 | 13 | -3 | 0%
COc1cc(C2Nc3ccccc3C(=O)N2Cc2ccco2)ccc1O (centres undefined) | x | 4% | 0 | x | x | x
CC(C)OC(=O)c1cc(-c2ccccc2)nc2ccccc12 | 2% | x | 1 | x | x | x
CCOC(=O)c1[nH]c2ccc(F)cc2c1NC(=O)C(C)N1CCc2cc(OC)c(OC)cc2C1 (centres undefined) | u | 20µM* | -6 | 9 | -2 | u
COc1cccc(C(=O)COC(=O)c2cc3c(s2)-c2ccccc2OC3)c1 | u | x | -2 | x | x | x
CCOCCCN(CCC#N)S(=O)(=O)c1ccc(S(=O)(=O)N2CCCC2)cc1 | -8% | -1% | 1 | -8 | -82* | -1%
O=C(c1nc2nc(-c3ccccc3)cc(C(F)(F)F)n2n1)N1CCCCC1 | 6% | 28µM* | -3 | -9 | -4 | -16%
Cc1cccc(C(=O)NCC(=O)N2CCN(c3ccccn3)CC2)c1 | 90% | 28µM* | -13 | 7 | 4 | -5%
CCCCn1c(N)c(N(CCOC)C(=O)c2cc(-c3ccc(C)cc3)nc3ccccc23)c(=O)[nH]c1=O | -13% | u | -8 | -3 | -5 | -7%
COc1ccc(OCC(O)CN2CCC(CN3C(=O)c4cccc5cccc(c45)C3=O)CC2)cc1 (centres undefined) | 0% | x | -1 | -43 | 4 | -3%
COc1ccc(-c2nnc(Nc3nc4c(OC)cccc4s3)o2)c(OC)c1 | 16% | 16µM* | 0 | -16 | -44 | u
O=C1NC2(CCCCCC2)C(=O)N1Cc1ccc(F)cc1Cl | -8% | x | -2 | -127* | -3 | 16%
CCN(CC(=O)NC)S(=O)(=O)c1cccc2cc(C)cnc12 | -16% | x | u | x | x | x

Bioassay records deposited in PubChem by National Center for Advancing Translational Sciences (NCATS).
